From PubChem BioAssay (NCATS) come the findings set out here.

Each structure is given as a SMILES string. Where “and” joins values, the source holds several entries; their conditions need not be identical. Identical values can stand only once. Records with an inconclusive call do not appear. Some compounds were tested as several samples or in several runs, with calls that do not always agree. Calls of active or inactive are those of the source. Unless noted, calls follow the shape of the dose curve; as a rule, active = well fitted curve in the direction sought with a large enough effect; inconclusive = small, poorly fitted or top-dose-only effect, or another doubt; inactive = no such curve, though single readings can be large; an effect the other way counts as inactive or inconclusive.
% is scaled to controls: 0 for no effect and ±100 for the full control effect; potency is read from the fitted curve at half-maximal effect.

The target in the first test is Cytochrome P450 2C9 (Homo sapiens) (UniProt P11712). In words: Cytochrome P450 family 2 subfamily C member 9 (CYP2C9) small molecule antagonists: luciferase biochemical (cell-free) qHTS assay (AID 1645842; active = well fitted curve in the direction sought with a large enough effect in the repeat runs; an effect the other way counts as inactive or inconclusive; also: nearly all actives have a fitted effect of over 55% in size). The settings on record: P450-Glo CYP2C9 enzyme assay, luciferin luminescence; series mostly up to 57.4 µM. Put shortly: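 P450-Glo CYP2C9 system: proluciferin substrate with enzyme in mix containing 0.4% BSA, 10 min at room temperature, then NADPH regeneration solution added and incubated 1 h at 37C. Detection reagent stopped reaction; luminescence read after 20 min as RLU.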
Chain of Cytochrome P450 2C9 (Homo sapiens) (P11712 whole entry, looked up): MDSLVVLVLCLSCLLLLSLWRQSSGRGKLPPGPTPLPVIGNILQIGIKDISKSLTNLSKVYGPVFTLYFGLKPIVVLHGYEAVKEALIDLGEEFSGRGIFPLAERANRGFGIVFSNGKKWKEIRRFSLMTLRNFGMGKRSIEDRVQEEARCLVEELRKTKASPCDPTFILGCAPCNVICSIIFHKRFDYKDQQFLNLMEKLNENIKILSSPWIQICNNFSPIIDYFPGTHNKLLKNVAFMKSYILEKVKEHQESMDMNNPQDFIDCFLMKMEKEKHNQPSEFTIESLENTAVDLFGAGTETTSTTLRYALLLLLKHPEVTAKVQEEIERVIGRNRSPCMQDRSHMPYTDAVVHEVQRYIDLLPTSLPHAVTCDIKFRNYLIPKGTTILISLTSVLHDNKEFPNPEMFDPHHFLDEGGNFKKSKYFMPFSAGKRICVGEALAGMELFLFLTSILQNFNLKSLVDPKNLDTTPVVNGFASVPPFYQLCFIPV
For orientation: In qHTS, concentration-response curves come from the screen itself.
Consider `CN[C@H](C(=O)N[C@H](C(=O)N(C)[C@H](/C=C(\C)C(=O)O)C(C)C)C(C)(C)C)C(C)(C)c1ccccc1`, for which the Potency entry is “inactive”.

Consider `CC1(c2nc3c(C(N)=O)cccc3[nH]2)CCCN1` (stereo not drawn), for which the Potency result was “inactive”.

On to `COc1cc(Br)c(S(=O)(=O)Nc2ccc(C(F)(F)F)c(O[C@@H]3CCN(C)C3)c2)cc1OC`, for which the Potency was 23900 nM (active).

On to `O=C(O)C1CN(Cc2ccc(-c3nc4cc(Cc5ccccc5F)ccc4s3)c(F)c2)C1`, for which the activity change, negative = inhibition is -11.3% [at 11.5 µM] (inactive).

Take `COc1ccc(-c2cnc(-c3cccc4c3-c3ccccc3C4=O)o2)cc1`: the Potency is 657 nM (active).

As to `NC(=O)Nc1cc(-c2cccc(F)c2)sc1C(=O)NC1CCCNC1` (stereo not drawn), the Potency entry is “inactive”.

Turning to `O=S(=O)(NCC1CC1)c1ccc(Nc2nccc(N3CCCc4cc(O)ccc43)n2)cc1`, the Potency is 1070 nM (active).

Turning to `Cc1cc(C)c(CNC(=O)c2cc(-c3ccc(CN4CCOCC4)cc3)cc3c2cnn3C2CCCC2)c(=O)[nH]1`, the Potency is 2390 nM (active).

Turning to `N#Cc1ccc(C(=O)N2CCC3(CC2)N=C(N)c2c(F)ccc(F)c2N3)cn1`, the Potency result was “inactive”.

`Cn1c2ccc(F)cc2c2c(C(=O)N3CCCC3)cn(-c3ccccc3)c(=O)c21`: the Potency is 1510 nM (active).

In the case of `CNC(=O)c1ccccc1Nc1nc(Nc2ccc(N3CCNCC3)cc2)ncc1Cl`, the Potency was 6010 nM (active).

On to `Cn1c(=O)n(-c2ccc(C(C)(C)C#N)cc2)c2c3cc(C#Cc4cccnc4)ccc3ncc21`, for which the Potency was 522 nM (active).

As for `COc1ccc(Oc2cc(C)c(-c3csc(NC(=O)c4ccncc4)n3)c(C)c2)cc1`, the Potency was 4770 nM (active).

Take `Cc1cccc(S(=O)(=O)N2CCC[C@@H]2CCN2CCC(C)CC2)c1`: the Potency result was “inactive”.

As for `CC(C)[C@@](C)(O)[C@@H]1CN(c2nc(-c3[nH]nc4ncccc34)c(F)cc2Cl)CCN1`, the Potency is 12000 nM (active).

For `O=C(Nc1ccc(S(=O)(=O)Nc2nccs2)cc1)C(c1ccccc1)c1ccccc1`, the Potency was 674 nM (active).

For `Cc1cccc(C)c1OCc1cc(C(=O)N2CCC(c3ccncc3)CC2)no1`, the Potency is 338 nM (active).

Regarding `COc1ccc(C(=O)Nc2ncc(-c3ccc(C(=O)O)cc3)s2)cc1`, the Potency was 10700 nM (active).

As for `CCN(Cc1cccnc1)C(=O)CN(c1ccc(OC)nc1)S(=O)(=O)c1ccccc1C`, the Potency is 19000 nM (active).

As for `COc1ccc(F)cc1-c1cc(NC(=O)[C@@H]2CCCNC2)ncc1Cl`, the Potency is 1340 nM (active).

With `COc1cc(Nc2nc3c(s2)CCCC3c2ccc(F)cc2)ccc1-n1cnc(C)c1` (stereo not drawn), the Potency was 1340 nM (active).

For the compound `CC[C@@H](N)CNc1ccnc(-c2cc(-c3cnn(C)c3)ccc2O)n1`, the Potency is 13500 nM (active).

In the case of `Cc1cc(C(=O)N2CCCCc3ccccc32)ccc1CNC(=O)N1CCC[C@H]1C(=O)N(C)C`, the Potency entry is “inactive”.

In the case of `COc1ncc2cc(C(=O)Nc3cc(C(=O)NCc4cccc(Cl)c4)ccc3Cl)c(=O)[nH]c2n1`, the Potency was 19000 nM (active).

For the compound `Cc1ccc(NC(=O)C(=O)NC2CC(C)(C)NC(C)(C)C2)cc1`, the Potency entry was “inactive”.

On to `O=[N+]([O-])c1cccc2[nH]c(CNc3nc(N4CCOCC4)nc4c3ncn4-c3ccsc3)nc12`, for which the Potency was 952 nM (active).

On to `O=C1N=C(N2CCOCC2)CN1c1ccc(Cl)cc1`, for which the Potency result is “inactive”.

In the case of `COc1ccc(-c2ccc3c(N4CCOCC4)nc(N4CC(C)OC(C)C4)nc3n2)cc1CO` (stereo not drawn), the Potency was 6740 nM (active).

For the compound `Cc1oc2ccccc2c1CNC(=O)NCc1cccs1`, the Potency result is “inactive”.

In the case of `CN(C)c1nc(NC2CCC(NCCc3ccc(Br)cc3OC(F)(F)F)CC2)nc2ccccc12` (stereo not drawn), the Potency is 7560 nM (active).

Regarding `Cc1nc(C)c(-c2ccc(C3CCC(CC(=O)O)CC3)cc2)nc1C(N)=O` (stereo not drawn), the Potency result was “inactive”.

`CCc1cc(CN2CC(C(=O)O)C2)sc1-c1noc(-c2ccc(Oc3ccccc3)cc2)n1`: the Potency entry was “inactive”.

For `CC(C)(C#N)c1ccc(N2C(=O)OCc3cnc4ccc(-c5cnc6ccccc6c5)cc4c32)cc1`, the Potency was 2680 nM (active).

Consider `COc1cc(NC(=O)Nc2cccc(CNC(=O)O[C@H]3CCOC3)c2)ccc1-c1cnco1`, for which the Potency is 37.9 nM (active).

On to `COc1cc2nc(N3CCC(N4CCCCC4)CC3)nc(NC3CCCCCC3)c2cc1OC`, for which the Potency result was “inactive”.

For `CCCn1c(=O)c2[nH]c(-c3ccc(OCC(=O)O)cc3)nc2n(CCC)c1=O`, the Potency entry is “inactive”.

`Nc1ccc(-c2cccc3c(=O)cc(N4CCOCC4)oc23)cc1`: the Potency was 9520 nM (active).

For `O=C(c1ccccc1)c1ccc2nc(NC(=O)c3csc(C4CCN(c5ncnc6ccsc56)CC4)n3)[nH]c2c1`, the Potency is 9520 nM (active).

Take `Cc1cc(C(=O)Nc2cccc(C(=O)Nc3cccc(C(F)(F)F)c3)c2)on1`: the Potency was 3790 nM (active).

System in the next test: not listed separately
In words: Primary qHTS for inhibitors of nuclear receptor binding SET domain protein 2 (NSD2) in an isogenic RCH-ACV NSD2 p.E1099K mutant (9B) (AID 1645876). Also: nearly all actives have a fitted effect of over 70% in size. The settings on record: RCH-ACV (leukaemia line) NSD2 E1099K (9B) viability, CellTiter-Glo, 72 h; series mostly up to 44.9 µM.
Take `CN[C@H](C(=O)N[C@H](C(=O)N(C)[C@H](/C=C(\C)C(=O)O)C(C)C)C(C)(C)C)C(C)(C)c1ccccc1`: the Potency result was “inactive”.

Take `CC1(c2nc3c(C(N)=O)cccc3[nH]2)CCCN1` (stereo not drawn): the Potency entry is “inactive”.

On to `COc1cc(Br)c(S(=O)(=O)Nc2ccc(C(F)(F)F)c(O[C@@H]3CCN(C)C3)c2)cc1OC`, for which the Potency result is “inactive”.

With `O=C(O)C1CN(Cc2ccc(-c3nc4cc(Cc5ccccc5F)ccc4s3)c(F)c2)C1`, the activity change, negative = viability loss is 0.892% [at 9.23 µM] (inactive).

On to `COc1ccc(-c2cnc(-c3cccc4c3-c3ccccc3C4=O)o2)cc1`, for which the Potency is 89.3 nM (active).

As for `NC(=O)Nc1cc(-c2cccc(F)c2)sc1C(=O)NC1CCCNC1` (stereo not drawn), the Potency was 72.8 nM (active).

Consider `O=S(=O)(NCC1CC1)c1ccc(Nc2nccc(N3CCCc4cc(O)ccc43)n2)cc1`, for which the Potency is 1150 nM (active).

`Cc1cc(C)c(CNC(=O)c2cc(-c3ccc(CN4CCOCC4)cc3)cc3c2cnn3C2CCCC2)c(=O)[nH]1`: the Potency entry is “inactive and 18.6 µM (active)”.

For `N#Cc1ccc(C(=O)N2CCC3(CC2)N=C(N)c2c(F)ccc(F)c2N3)cn1`, the Potency result was “inactive”.

Consider `Cn1c2ccc(F)cc2c2c(C(=O)N3CCCC3)cn(-c3ccccc3)c(=O)c21`, for which the Potency result is “inactive”.

Consider `CNC(=O)c1ccccc1Nc1nc(Nc2ccc(N3CCNCC3)cc2)ncc1Cl`, for which the Potency is 103 nM (active).

As to `Cn1c(=O)n(-c2ccc(C(C)(C)C#N)cc2)c2c3cc(C#Cc4cccnc4)ccc3ncc21`, the Potency was 17.8 nM (active).

Consider `COc1ccc(Oc2cc(C)c(-c3csc(NC(=O)c4ccncc4)n3)c(C)c2)cc1`, for which the Potency was 163 nM (active).

Regarding `Cc1cccc(S(=O)(=O)N2CCC[C@@H]2CCN2CCC(C)CC2)c1`, the Potency result is “inactive”.

With `CC(C)[C@@](C)(O)[C@@H]1CN(c2nc(-c3[nH]nc4ncccc34)c(F)cc2Cl)CCN1`, the Potency is 6490 nM (active).

On to `O=C(Nc1ccc(S(=O)(=O)Nc2nccs2)cc1)C(c1ccccc1)c1ccccc1`, for which the Potency entry is “inactive”.

On to `Cc1cccc(C)c1OCc1cc(C(=O)N2CCC(c3ccncc3)CC2)no1`, for which the Potency is 10300 nM (active).

Consider `COc1ccc(C(=O)Nc2ncc(-c3ccc(C(=O)O)cc3)s2)cc1`, for which the Potency was 1630 nM (active).

In the case of `CCN(Cc1cccnc1)C(=O)CN(c1ccc(OC)nc1)S(=O)(=O)c1ccccc1C`, the Potency entry was “inactive”.

On to `COc1ccc(F)cc1-c1cc(NC(=O)[C@@H]2CCCNC2)ncc1Cl`, for which the Potency is 64.9 nM (active).

As for `COc1cc(Nc2nc3c(s2)CCCC3c2ccc(F)cc2)ccc1-n1cnc(C)c1` (stereo not drawn), the Potency was 11500 nM (active).

Turning to `CC[C@@H](N)CNc1ccnc(-c2cc(-c3cnn(C)c3)ccc2O)n1`, the Potency was 1290 nM (active).

Consider `Cc1cc(C(=O)N2CCCCc3ccccc32)ccc1CNC(=O)N1CCC[C@H]1C(=O)N(C)C`, for which the Potency result is “inactive”.

Consider `COc1ncc2cc(C(=O)Nc3cc(C(=O)NCc4cccc(Cl)c4)ccc3Cl)c(=O)[nH]c2n1`, for which the Potency was 6510 nM (active).

Turning to `Cc1ccc(NC(=O)C(=O)NC2CC(C)(C)NC(C)(C)C2)cc1`, the Potency result was “inactive”.

With `O=[N+]([O-])c1cccc2[nH]c(CNc3nc(N4CCOCC4)nc4c3ncn4-c3ccsc3)nc12`, the Potency was 64.9 nM (active).

In the case of `O=C1N=C(N2CCOCC2)CN1c1ccc(Cl)cc1`, the Potency entry was “inactive”.

Consider `COc1ccc(-c2ccc3c(N4CCOCC4)nc(N4CC(C)OC(C)C4)nc3n2)cc1CO` (stereo not drawn), for which the Potency was 205 nM (active).

Turning to `Cc1oc2ccccc2c1CNC(=O)NCc1cccs1`, the Potency entry is “inactive”.

`CN(C)c1nc(NC2CCC(NCCc3ccc(Br)cc3OC(F)(F)F)CC2)nc2ccccc12` (stereo not drawn): the Potency is 3650 nM (active).

Regarding `Cc1nc(C)c(-c2ccc(C3CCC(CC(=O)O)CC3)cc2)nc1C(N)=O` (stereo not drawn), the Potency entry is “inactive”.

As to `CCc1cc(CN2CC(C(=O)O)C2)sc1-c1noc(-c2ccc(Oc3ccccc3)cc2)n1`, the Potency was 10000 nM (active).

`CC(C)(C#N)c1ccc(N2C(=O)OCc3cnc4ccc(-c5cnc6ccccc6c5)cc4c32)cc1`: the Potency is 728 nM (active).

As for `COc1cc(NC(=O)Nc2cccc(CNC(=O)O[C@H]3CCOC3)c2)ccc1-c1cnco1`, the Potency was 459 nM (active).

As to `COc1cc2nc(N3CCC(N4CCCCC4)CC3)nc(NC3CCCCCC3)c2cc1OC`, the Potency was 2300 nM (active).

In the case of `CCCn1c(=O)c2[nH]c(-c3ccc(OCC(=O)O)cc3)nc2n(CCC)c1=O`, the Potency entry is “inactive”.

As for `Nc1ccc(-c2cccc3c(=O)cc(N4CCOCC4)oc23)cc1`, the Potency was 1630 nM (active).

As to `O=C(c1ccccc1)c1ccc2nc(NC(=O)c3csc(C4CCN(c5ncnc6ccsc56)CC4)n3)[nH]c2c1`, the Potency was 3250 nM (active).

`Cc1cc(C(=O)Nc2cccc(C(=O)Nc3cccc(C(F)(F)F)c3)c2)on1`: the Potency entry was “inactive”.
